# Results: PubChem BioAssay (NCI)
# Compounds without any hit were thinned out: in the full panel of roughly 83,000, 20% have a hit.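 Negative percent growth values reflect cell death: -40 means 40% of the cells present at the start died, and -100 means all died.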 Values without a mark were called inactive. Activity calls are given as the source filed them. Rule for the calls: active = growth percent below 10; inactive = the rest.
# Tests used:
# Assay in all cases: NCI-60 one-dose screen, 48 h (100 = growth as untreated, 0 = no growth, -100 = all killed)
# Details in all cases: 10 µM
# [1] = test system: HCT-15 colon
# [2] = test system: HT29 colon
# [3] = test system: SNB-75 CNS
# [4] = test system: SNB-19 CNS
# [5] = test system: U251 CNS
# [6] = test system: PC-3 prostate
# [7] = test system: SK-MEL-5 melanoma
# [8] = test system: UACC-62 melanoma
# [9] = test system: LOX IMVI melanoma
# [10] = test system: SK-MEL-28 melanoma
Compound,growth [1],growth [2],growth [3],growth [4],growth [5],growth [6],growth [7],growth [8],growth [9],growth [10]
COc1ccc(-c2[nH]ncc2/C=C/c2cc(C(F)(F)F)[nH]c(=O)n2)cc1,97%,99.1%,88%,91%,88.5%,98.7%,93.7%,102%,87.4%,114%
O=C(c1ccccc1)C(Nc1ccccc1)c1ccccc1 (configuration not stated),97.8%,86.4%,79.6%,101%,89.6%,75.5%,85.6%,74.9%,86%,99%
O=C(Nc1cccc(C(F)(F)F)c1)C(Cl)Cl,94%,92.2%,91.3%,99%,102%,95.1%,103%,105%,101%,104%
CC(=O)CS(C)(=O)=O,110%,107%,96.9%,102%,102%,103%,98%,108%,101%,113%
Cc1noc(C)c1-c1ccc2nc(NC(=O)[C@H]3CCN(C#N)C3)cn2c1,84.4%,78.1%,67.7%,108%,93.7%,91.7%,86.6%,77.7%,77.7%,104%
N#Cc1ccc(-n2cnc(NC(=O)[C@H]3CCN(C#N)C3)c2)cc1,11.1%,15.6%,-1.74% (active),35.1%,7.35% (active),32%,12.1%,18.8%,16.5%,36.4%
Cc1cc2cc3c(=O)[nH]c(=O)cc-3n(CC(O)C(O)C(O)CO)c2cc1C (configuration not stated),105%,110%,103%,114%,104%,99.9%,110%,112%,99.8%,114%
COc1ccc(/C=C(\c2cc(OC)c(OC)c(OC)c2)c2nnc(-c3cccs3)o2)cc1,103%,90.7%,-10.5% (active),52.3%,55.7%,81.7%,64.6%,78.1%,92.8%,69.7%
CCOC(=O)Nc1ccc2c(c1)C(=O)N(CCOC)c1ccccc1O2,26.1%,8.18% (active),31.9%,54.5%,39.3%,38.4%,12.3%,30.6%,38.7%,62.9%
CC(=O)Nc1ccc2c(c1)C(N1CC3CCC(CC3)C1)c1ccccc1-2 (configuration not stated),53.3%,75.1%,88.6%,107%,77.7%,34.8%,49.3%,60.5%,93.3%,108%
FC(F)(F)c1ccc(-c2cnc(Cl)nc2NCc2cc(C(F)(F)F)cc(C(F)(F)F)c2)cc1,8.09% (active),21.3%,27.2%,14.8%,10.7%,4.94% (active),77.3%,6.65% (active),-8.46% (active),46%
Cc1cn(C(=O)/C(Cl)=C(/Cl)C(=O)O)c2ccccc12,105%,110%,73%,106%,114%,83.6%,104%,94%,93.7%,112%
N#C/C(=C\N1C(=O)/C(=C/c2cccc([N+](=O)[O-])c2)SC1=S)c1nc2ccccc2s1,95%,90.6%,82.5%,88.8%,69%,83.5%,64.6%,63.3%,79.8%,92.4%
O=C(O)CCCCSCCCCC(=O)O,106%,90.4%,95.7%,108%,93.3%,96.8%,93.9%,109%,109%,114%
CCCCOCCOCCOCc1cc2c(cc1Br)OCO2,97.1%,92.6%,99.7%,106%,94.9%,93.2%,97.8%,89.9%,106%,106%
COc1cc(Cl)cc(-c2nn(-c3cccc(NC(=O)Nc4cccc(C(F)(F)F)c4)c3)cc2-c2ccncc2)c1,7.83% (active),5.75% (active),12.5%,16.1%,4.59% (active),-9.92% (active),5.3% (active),-11.5% (active),4.64% (active),14.1%
COc1cccc(C(=O)NNc2nc(N3CCN(C4CCCCC4)CC3)nc(N3CCN(C(c4ccccc4)c4ccccc4)CC3)n2)c1,25.4%,24%,63.6%,47.7%,32.6%,21%,-85.1% (active),39.6%,7.83% (active),64.3%
CCN1CCN(c2nc(NNC(=O)c3cccc(OC)c3)nc(N3CCN(C(c4ccccc4)c4ccccc4)CC3)n2)CC1,15.4%,9.36% (active),61.9%,78.1%,41.8%,41.9%,53.5%,73.5%,7.34% (active),63.2%
Cc1ccc(-c2cc(-c3cccc(Nc4ccnc5cc(Cl)ccc45)c3)nc3nc(N)[nH]c(=O)c23)cc1,99.4%,97.5%,76.9%,84.8%,88.5%,95.8%,99%,97.7%,–,110%
Cc1cc(Cl)ccc1Nc1nc(C(F)(F)F)ccc1C(=O)N/N=C/c1ccccc1Cl,22.9%,14.7%,37.9%,29.5%,22.5%,8.2% (active),-54.4% (active),-4.83% (active),–,37.2%
Cc1ccc(NS(=O)(=O)c2ccccc2)c(NS(=O)(=O)c2ccccc2)c1,104%,102%,90.5%,95.2%,98.6%,94.6%,104%,87.9%,–,116%
C[C@H](NC(=O)[C@@H]1CSSC[C@@H](NC(=O)Cc2nc3ccccc3cc2O)C(=O)NCC(=O)N1C)c1ccccc1,102%,100%,150%,95.2%,95.7%,81.2%,82.5%,77.9%,–,67.4%
CCOc1ccc(-n2cc(-c3ccc(N(C)C)cc3)[n+]3c2CCCCC3)cc1,75.8%,9.2% (active),18.4%,20.3%,8.21% (active),4.48% (active),-92.4% (active),20.4%,–,51.2%
CCCc1ccnc(NS(=O)(=O)c2ccc(N)cc2)n1,105%,72.9%,88.2%,76.6%,54.6%,60.7%,84.3%,85.7%,82.9%,78.9%
Cc1ccc([P+](Cc2ccccc2)(c2ccccc2)c2ccccc2)cc1,87.4%,3.42% (active),6.53% (active),24.7%,10.1%,2.37% (active),-43% (active),1.54% (active),–,24.4%
CCOc1nc(-c2ccccc2)cc2c(O)c(C(=O)NCCCO)[nH]c(=O)c12,102%,104%,88.6%,96.9%,100%,46.3%,88.8%,99.8%,–,102%
Nc1nsc(C(=O)c2ccc(O)cc2)n1,102%,106%,101%,103%,93.5%,76.1%,97.9%,89%,89.3%,100%
COc1ccc(NC(=O)CCn2cnc3c(cc(-c4ccccc4)n3-c3ccccc3)c2=O)cc1,98.6%,102%,-10.5% (active),57.2%,77.4%,86.6%,91%,92.4%,–,101%
